# Source: PubChem BioAssay AID2283220 (EPA ToxCast)
# Results filed as inconclusive are left out. Activity calls are given as the source filed them. The calls were made as follows: active = hit-call score of the fitted dose curve at least 0.9, where 1 is the maximum; inconclusive = response in the unintended direction; inactive = score below 0.9.
# Biological target: human Serum/Glucocorticoid Regulated Kinase 1 (SGK1), SGK1 (gene 6446) (UniProt O00141)
# Assay: NVS_ENZ_hSGK1: NovaScreen (NVS) Enzymatic Assay for human Serum/Glucocorticoid Regulated Kinase 1 (SGK1)
# Method: NVS_ENZ_hSGK1 is a biochemical, single-readout assay that uses extracted gene-proteins in a cell-free assay. Measurements were taken 1 hour after chemical dosing in a 96-well plate.NVS_ENZ_hSGK1 is one of one assay component(s) measured or calculated from the NVS_ENZ_hSGK1 assay. It is designed to make measurements of enzyme activity, a form of enzyme reporter, as detected with fluorescence intensity signals by Fluorescence and electrophoretic mobility shift technology.Data from the assay component NVS_ENZ_hSGK1 was analyzed into 1 assay endpoint. This assay endpoint, NVS_ENZ_hSGK1, was analyzed in the positive analysis fitting direction relative to DMSO as the negative control and baseline of activity. Using a type of enzyme reporter, loss-of-signal activity can be used to understand changes in the enzymatic activity as they relate to the gene SGK1. Furthermore, this assay endpoint can be referred to as a primary readout, because this assay has produced […] where this one serves a enzymatic activity function. To generalize the intended target to other relatable targets, this assay endpoint is annotated to the kinase intended target family, where the subfamily is serine/threonine kinase.
# Binding assays used specific radioligands (tritiated, iodinated) with non-radioactive competitive displacement ligands in agonist or antagonist protocols (as indicated) and various reference compounds and inhibitors to titrate specific binding to receptors and transporters. Most enzyme assays (CYPs, kinases, phosphatases, proteases, HDACs) used recombinant protein and specific substrates (fluorescence mostly, some colorimetric and radioactive) and inhibitors, followed by a biochemical separation of substrate and product. All assays for the biochemical HTS were initially run in duplicate at a single concentration (10 uM for CYP450 assays and 25 uM for all others). Assay-chemical combinations meeting a pre-defined threshold (e.g., 30% inhibition and other criteria defined below) were then run in singleton concentration-response format with maximum concentration of 20 uM for CYPs and 50 uM for all others. Each assay was run with positive and negative controls, and concurrent controls on every plate. The follow-up (secondary) screen tested active chemical-pairs in concentration series, as well as a few additional assays not tested in the primary screen, some selected negative inactives, and several cases re-run in the concentration series for confirmatory purposes.
# human Serum/Glucocorticoid Regulated Kinase 1 (SGK1), SGK1 (gene 6446), sequence (O00141 whole entry, looked up): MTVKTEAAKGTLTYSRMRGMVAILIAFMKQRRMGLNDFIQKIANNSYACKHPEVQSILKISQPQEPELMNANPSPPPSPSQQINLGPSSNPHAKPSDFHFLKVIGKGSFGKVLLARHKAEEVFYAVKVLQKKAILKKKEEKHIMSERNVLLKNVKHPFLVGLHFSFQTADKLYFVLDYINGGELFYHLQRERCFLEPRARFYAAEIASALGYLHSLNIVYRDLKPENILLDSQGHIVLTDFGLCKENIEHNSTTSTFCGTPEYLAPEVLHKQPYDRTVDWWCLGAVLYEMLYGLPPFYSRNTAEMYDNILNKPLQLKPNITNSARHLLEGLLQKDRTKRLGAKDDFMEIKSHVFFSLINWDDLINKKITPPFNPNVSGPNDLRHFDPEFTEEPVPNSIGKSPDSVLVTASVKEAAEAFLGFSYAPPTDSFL
SMILES,outcome,AC50
OC(c1ccc(Cl)cc1)(c1ccc(Cl)cc1)C(Cl)(Cl)Cl,inactive,–
O=S(=O)(O)C(F)(F)C(F)(F)C(F)(F)C(F)(F)C(F)(F)C(F)(F)C(F)(F)C(F)(F)F,–,26.2 µM (active)
CCNc1nc(Cl)nc(NCC)n1,inactive,–
CC(Oc1cccc(Cl)c1)C(=O)O (centres undefined),inactive,–
CNC(=S)S,inactive,–
CCCC(=NOCC)C1=C(O)CC(CC(C)SCC)CC1=O (centres undefined),inactive,–
O=C(O)C(F)(F)C(F)(F)C(F)(F)C(F)(F)C(F)(F)C(F)(F)C(F)(F)F,inactive,–
O=C(O)COc1ccc(Cl)cc1Cl,inactive,–
S=C1NCCN1,inactive,–
COC(=O)c1ccccc1S(=O)(=O)NC(=O)N(C)c1nc(C)nc(OC)n1,inactive,–
CC(C)OC(=O)Nc1cccc(Cl)c1,inactive,–
Nc1c(Cl)cc([N+](=O)[O-])cc1Cl,inactive,–
COP(=S)(OC)Oc1ccc([N+](=O)[O-])cc1,inactive,–
N#Cc1c(Cl)c(Cl)c(Cl)c(C#N)c1Cl,–,19.8 µM (active)
